The text below walks through data of PubChem BioAssay (NCATS).

Values joined by “and” are separate entries in the source; they are usually repeats but may differ in a detail not shown here. Equal values may be shown once. A number with no mark means an inactive call. Results filed as inconclusive are left out. Where a call stands in place of a potency, no number is given. Active and inactive are the calls of the source. Unless noted, calls come from the whole dose curve; as a rule, active = well fitted curve in the direction sought with a large enough effect; inconclusive = small, poorly fitted or top-dose-only effect, or another doubt; inactive = no such curve, though single readings can be large; an effect the other way counts as inactive or inconclusive.

In experiment [1] the target is Tumor necrosis factor (Homo sapiens) (UniProt P01375). Put plainly: qHTS assay to identify small molecules that stimulate Tumor Necrosis Factor-alpha (TNF-alpha) secretion (AID 651757; active = well fitted curve in the direction sought with a large enough effect in the signal ratio; the % refers to the signal ratio). In a few lines:
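THP-1 cells were exposed to compounds for 17 hrs at 37 C, after which secreted TNF-alpha was measured by homogeneous HTRF (TR-FRET) using cryptate- and XL665-labeled anti-TNF-alpha antibodies, read after 3 hr at room temperature.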

The nature of experiment [2]: qHTS assay for environmental chemicals that activate the Aryl hydrocarbon Receptor (AhR) signaling pathway (AID 651777). Note: nearly all actives have a fitted effect of over 15% in size. The conditions noted are these: 1A2-DRE human hepatoma cells, luciferase, 24 h; stronger effect = higher value. The method, boiled down: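 Measured luciferase activity, read 30 min after One-Glo addition at room temperature, from human hepatoma cells bearing a dioxin response element–CYP1A2 promoter reporter and exposed to compound for 24 hr at 37 C.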
A general note: In qHTS, concentration-response curves come from the screen itself.

Experiment [3] deals with Peroxisome proliferator-activated receptor alpha (Homo sapiens) (UniProt Q07869). The experiment in a line: qHTS assay for small molecule agonists of the peroxisome proliferator-activated receptor alpha (PPARalpha) signaling pathway (AID 651778). The conditions noted are these: PathHunter PPARalpha complementation, chemiluminescence, 6 h; stronger effect = higher value. The method, boiled down: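 Chemiluminescence from complemented enzyme reported PPARalpha activation in cells after 6 hr of compound treatment at 37 C. The detection reagent was incubated for 60 min at room temperature, and compounds were scored as agonists.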

Experiment [4] concerns the target Nuclear receptor ROR-gamma (Homo sapiens) (UniProt P51449). Put plainly: qHTS assay for small molecule antagonists of the retinoid-related orphan receptor gamma (ROR-gamma) signaling pathway (AID 651802).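 Note: luciferase reporter luminescence driven by ROR response element; nearly all actives have a fitted effect of over 60% in size.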 The source says:
National Center for Advancing Translational Sciences [NCATS]
NIH Chemical Genomics Center [NCGC]
National Institutes of Environmental Health Sciences [NIEHS]
National Toxicology Program [NTP]
Nuclear steroid hormone receptors are involved in many biological processes including inflammatory responses, cell proliferation, and apoptosis. Environmental factors or compounds disrupting these nuclear receptor pathways and gene expression may promote susceptibility to immunotoxicants and autoimmune diseases. One important group of these expression factors are the retinoid-related orphan receptors. […]
The CHO cell-based assay utilizes a TET-inducible ROR expression factor and ROR response element-LUC reporter gene. Reporter activity was induced using doxycycline and measured after 16hr incubation. Luminescence was read using Viewlux (PerkinElmer), where a decrease in reporter activity would show a decrease in luminescence.
1,000 cells in 4 uL/well were dispensed into white wall/solid bottom 1536-well plates using a Multidrop Combi (Thermo Scientific) dispenser. […] After 16hr incubation at 37C and 5% CO2, 5uL one-glo (promega) was added to each plate and following 30 min incubation at room temperature, luminescence was quantified on a ViewLux (PerkinElmer) plate reader.

Experiment [5] deals with Tyrosine-protein kinase Yes (Homo sapiens) (UniProt P07947). Put plainly: qHTS for small molecule inhibitors of Yes1 kinase: Primary Screen (AID 686947). Note: nearly all actives have a fitted effect of over 60% in size. Note: potency is the fitted concentration of half-maximal effect. The method, boiled down: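 ADP-Glo luminescence readout; final 4 nM Yes1, 0.1 mM ATP, 0.3 mg/mL poly(E4Y), Tris pH 7.5, MgCl2, DTT, Brij-35. 20 min compound preincubation, 60 min reaction at RT. Normalized to DMSO wells with and without enzyme.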

Experiment [6] in a line: qHTS for small molecule inhibitors of Yes1 kinase: Counter Assay (AID 686950).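 Note: no kinase present so only ADP-Glo detection of a fixed ADP amount is tested; luminescence from ADP-Glo reporting ADP in a fixed ATP and ADP mixture.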 The method, boiled down: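 Luminescence read-out from ADP-Glo quantifies a fixed ADP amount (0.02 mM ADP with 0.08 mM ATP) after 60 min at room temperature; signal is normalized between DMSO wells with ATP/ADP and with 0.1 mM ATP alone.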
The target in experiment [7] is Arylsulfatase A (Homo sapiens) (UniProt P15289). The experiment in a line: qHTS screen for enhancers of Arylsulfatase A (ASA1): LOPAC Validation Assay (AID 720538). The note with it: ASA enzyme activity, LOPAC qHTS enhancer assay; at 57.5 µM (top of the series). The method, boiled down:
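First, ASA-I179S fibroblasts from an MLD patient adhered for 6 hrs. Next, compounds were added for 48h. Then pNCS substrate (0.5mM final) with lysis buffer reacted 14h at room temperature before NaOH stop and fluorescence measurement.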

Experiment [8] is described as follows: qHTS for compounds that reverse cellular toxicity of Amyloid beta (A-beta) peptide in yeast: LOPAC Validation Assay (AID 720559). In a few lines:
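Activity is expressed relative to DMSO and an equimolar ferric chloride/clioquinol mix. Compounds were pinned into medium with A-beta-expressing yeast, grown 48 hr at 30 C, then read by absorbance at 600 nm.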

The nature of experiment [9]: qHTS for Activators of Parkin Expression: LOPAC Validation Assay (NLuc Reporter) (AID 720572). In a few lines: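 Parkin promoter-driven FLuc/NLuc neuronal reporter cells; 24 h plating, 7-pt dose response, 24 h at 37 C/5% CO2; FLuc then NanoLuc reagent, 10 min each, luminescence; DMSO/positive control normalized.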
Experiment [10] in a line: qHTS for Activators of Parkin Expression: LOPAC Validation Assay (FLuc Reporter) (AID 720573). The method, boiled down: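 A neuronal cell line harbouring FLuc and NLuc reporters behind the Parkin promoter was exposed to compounds for 24 h. Firefly luciferase signal, measured after 10 min with detection reagent, was scaled to DMSO and positive-control wells.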

Sequence of Tyrosine-protein kinase Yes (Homo sapiens) (P07947 whole entry, looked up): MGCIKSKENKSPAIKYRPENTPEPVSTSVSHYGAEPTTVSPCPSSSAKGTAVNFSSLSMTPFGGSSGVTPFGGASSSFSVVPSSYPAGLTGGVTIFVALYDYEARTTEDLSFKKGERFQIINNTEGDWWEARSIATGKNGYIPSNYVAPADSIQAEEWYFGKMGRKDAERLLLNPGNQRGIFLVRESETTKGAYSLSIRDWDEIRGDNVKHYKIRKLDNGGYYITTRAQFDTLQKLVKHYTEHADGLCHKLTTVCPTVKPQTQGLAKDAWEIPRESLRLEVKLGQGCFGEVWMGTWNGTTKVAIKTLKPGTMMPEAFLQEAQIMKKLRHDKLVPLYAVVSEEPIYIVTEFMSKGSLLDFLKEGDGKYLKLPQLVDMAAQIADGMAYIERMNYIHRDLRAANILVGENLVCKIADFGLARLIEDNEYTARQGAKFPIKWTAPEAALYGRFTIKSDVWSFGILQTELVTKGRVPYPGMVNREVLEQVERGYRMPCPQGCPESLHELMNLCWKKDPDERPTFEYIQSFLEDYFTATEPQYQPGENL
Sequence of Peroxisome proliferator-activated receptor alpha (Homo sapiens) (Q07869 whole entry, looked up): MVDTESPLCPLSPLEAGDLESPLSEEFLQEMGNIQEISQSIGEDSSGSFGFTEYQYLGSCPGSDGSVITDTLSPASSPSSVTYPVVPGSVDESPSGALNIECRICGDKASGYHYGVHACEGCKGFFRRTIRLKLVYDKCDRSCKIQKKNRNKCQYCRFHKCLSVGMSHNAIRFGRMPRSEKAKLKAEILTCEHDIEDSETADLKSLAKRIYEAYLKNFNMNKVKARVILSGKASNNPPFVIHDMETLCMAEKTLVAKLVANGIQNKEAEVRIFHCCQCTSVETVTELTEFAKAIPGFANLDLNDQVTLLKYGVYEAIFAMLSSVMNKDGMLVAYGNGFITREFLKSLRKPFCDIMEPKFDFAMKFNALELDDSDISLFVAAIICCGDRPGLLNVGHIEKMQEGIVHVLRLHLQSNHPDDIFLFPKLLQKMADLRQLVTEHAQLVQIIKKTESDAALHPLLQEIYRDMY
Sequence of Arylsulfatase A (Homo sapiens) (P15289 whole entry, looked up): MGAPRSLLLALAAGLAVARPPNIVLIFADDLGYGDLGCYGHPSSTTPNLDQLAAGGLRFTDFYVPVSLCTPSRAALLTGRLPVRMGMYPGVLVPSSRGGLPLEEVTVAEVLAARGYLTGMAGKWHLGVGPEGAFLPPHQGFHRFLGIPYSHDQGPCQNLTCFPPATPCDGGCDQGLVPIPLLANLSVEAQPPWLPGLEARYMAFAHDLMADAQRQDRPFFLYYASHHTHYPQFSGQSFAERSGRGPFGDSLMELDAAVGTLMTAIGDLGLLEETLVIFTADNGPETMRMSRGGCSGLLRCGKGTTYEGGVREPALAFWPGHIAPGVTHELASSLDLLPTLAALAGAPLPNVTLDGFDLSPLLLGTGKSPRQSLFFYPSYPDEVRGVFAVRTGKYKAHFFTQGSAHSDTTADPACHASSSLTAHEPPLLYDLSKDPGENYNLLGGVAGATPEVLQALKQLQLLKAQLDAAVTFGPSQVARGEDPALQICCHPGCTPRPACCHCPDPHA
Sequence of Nuclear receptor ROR-gamma (Homo sapiens) (P51449 whole entry, looked up): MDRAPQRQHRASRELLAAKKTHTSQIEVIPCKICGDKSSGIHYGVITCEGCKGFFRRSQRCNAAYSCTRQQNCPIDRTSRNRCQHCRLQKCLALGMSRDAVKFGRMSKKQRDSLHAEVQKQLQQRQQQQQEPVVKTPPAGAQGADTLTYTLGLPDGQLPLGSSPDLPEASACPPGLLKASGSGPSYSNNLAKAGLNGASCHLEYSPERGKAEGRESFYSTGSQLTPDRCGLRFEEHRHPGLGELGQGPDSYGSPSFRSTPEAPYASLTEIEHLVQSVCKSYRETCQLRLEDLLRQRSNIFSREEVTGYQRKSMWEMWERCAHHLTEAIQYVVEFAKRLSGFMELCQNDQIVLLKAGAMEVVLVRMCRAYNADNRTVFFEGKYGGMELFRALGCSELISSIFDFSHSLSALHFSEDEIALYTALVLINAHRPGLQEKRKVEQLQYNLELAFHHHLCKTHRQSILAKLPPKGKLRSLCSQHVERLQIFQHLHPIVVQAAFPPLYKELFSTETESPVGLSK
Sequence of Tumor necrosis factor (Homo sapiens) (P01375 whole entry, looked up): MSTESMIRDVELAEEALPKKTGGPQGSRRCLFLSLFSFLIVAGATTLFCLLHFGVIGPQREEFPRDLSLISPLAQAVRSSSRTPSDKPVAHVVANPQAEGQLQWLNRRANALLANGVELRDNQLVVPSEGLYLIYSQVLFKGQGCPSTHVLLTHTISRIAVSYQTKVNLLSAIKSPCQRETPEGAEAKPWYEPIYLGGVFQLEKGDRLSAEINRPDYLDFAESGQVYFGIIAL

On to `C[C@@H]1C[C@H]2[C@@H]3CCC4=CC(=O)C=C[C@]4(C)[C@@]3(F)[C@@H](O)C[C@]2(C)[C@@]1(O)C(=O)CO`, for which the compound was called inactive in [1] and in [4]. Further, the activation in experiment [2] was -0.0369% and 0.315%. In addition, in experiment [3], the max response was -0.146% and 1.68%.

`CCCCn1c(=O)n(Cc2ccccc2F)c(=O)c2[nH]c(Cc3ccc(NC(C)=O)cc3)nc21`: the Potency result in experiment [5] is “inactive”. Also, the outcome in experiment [6] was inactive.

Turning to `CCC(=O)N1CCN(c2ccc(-n3c(=O)ccc4cnc5ccc(-c6cnc7ccccc7c6)cc5c43)cc2C(F)(F)F)CC1`, the Potency result in experiment [5] is “inactive”. Also, the compound was called inactive in experiment [6].

With `CC(C)Oc1cc(Nc2nc(N[C@@H](C)c3ccc(F)cn3)ncc2Cl)[nH]n1`, the Potency in [5] is 6.1 nM (active). In [6], the compound was called inactive.

Take `CCN(CC)CCCCNc1nc2cc(Cl)c(Cl)cc2nc1-c1ccc(-c2cccs2)s1`: in experiment [6], the result was inactive.

Regarding `CC(C)C[C@H](NC(=O)c1cc2ccccc2s1)C(=O)N1CCN(C(=O)[C@H](CO)NS(=O)(=O)c2ccc(Cl)cc2Cl)CC1`, the Potency entry in [5] was “inactive”. The result in experiment [6] was inactive.

For `CCCCc1ccc(NS(=O)(=O)c2ccc(C)c(C(=O)N3CCN(c4cccc(C)c4C)CC3)c2)cc1`, the Potency entry in [5] is “inactive”. Further, the outcome in experiment [6] was inactive.

Regarding `CC(O)=C(C#N)C(=O)Nc1ccc(C(F)(F)F)cc1`, the Potency result in experiment [5] is “inactive”. Besides, in experiment [6], the outcome was inactive.

For the compound `C[C@H]1O[C@@H](n2cc(F)c(=O)[nH]c2=O)[C@H](O)[C@H]1O`, the outcome in experiment [7] is “inactive; inhibitor; fitted 8.4921 uM”. The result in [8], in [9] and in [10] was inactive.

As for `Cc1cccc(Nc2nc(N[C@@H]3CCCC[C@H]3N)ncc2C(N)=O)c1`, the Potency in [5] was 387 nM (active). In experiment [6], the outcome was inactive.

On to `CNC(=O)c1cc(COc2nnc(Nc3ccc(Cl)cc3)c3ccoc23)ccn1`, for which the Potency entry in [5] is “inactive”. Besides, the result in experiment [6] was inactive.

With `Cc1cc2c(cc1C1(c3ccc(C(=O)O)cn3)CC1)C(C)(C)CCC2(C)C`, the compound was called inactive in experiment [6].

In the case of `CN(C)CCOc1ccc(-c2nc(-c3ccc4c(c3)CCC4=NO)c(-c3ccncc3)[nH]2)cc1`, the call in [6] was inactive.

As to `O=C(Nc1ccc(OC(F)(F)F)cc1)c1sccc1NCc1ccnc2ccccc12`, the result in [6] was inactive.

`CCNC(=O)c1noc(-c2cc(C(C)C)c(O)cc2O)c1-c1ccc(CN2CCOCC2)cc1`: in experiment [6], the compound was classed as inactive.

For `COc1cccc(OC)c1-c1cc(C(=O)NC2(C(=O)O)C3CC4CC(C3)CC2C4)nn1-c1ccnc2cc(Cl)ccc12` (configuration not stated), the Potency result in experiment [5] is “inactive”. For the same compound, the compound was called inactive in experiment [6].

Regarding `Cc1c(C(=O)Nc2ccc(N3C[C@@H](C)O[C@@H](C)C3)nc2)cccc1-c1ccc(OC(F)(F)F)cc1`, the Potency result in [5] was “inactive”. Further, the outcome in [6] was inactive.

In the case of `C=CCc1cccc(C=NNC(=O)CN2CCN(Cc3ccccc3)CC2)c1O`, the call in experiment [8], in experiment [9] and in experiment [10] was inactive.

As to `COc1c(C)cnc(Cn2cnc3c(Cl)nc(N)nc32)c1C`, the Potency result in [5] was “inactive”. In addition, the result in experiment [6] was inactive.

`CN1C(=O)C(Cc2c[nH]c3ccccc23)NC1=S` (configuration not stated): the Potency result in experiment [5] was “inactive”. The compound was called inactive in [6].

Regarding `CC(C)(C)c1[nH]cnc1C=c1[nH]c(=O)c(=Cc2ccccc2)[nH]c1=O`, the Potency entry in experiment [5] is “inactive”. For the same compound, the outcome in [6] was inactive.

In the case of `CC(=O)NCCC(=O)N[C@@H](CCC(N)=O)C(=O)N[C@@H](CO)C(=O)N[C@@H](CCC(N)=O)C(=O)N[C@@H](CCC(N)=O)C(=O)N[C@H](C(=O)N[C@@H](Cc1ccccc1)C(=O)N[C@]1(C)CCCCCCC=CCCC[C@@](C)(C(=O)N[C@@H](CCC(N)=O)C(=O)N[C@@H](CC(N)=O)C(N)=O)NC(=O)[C@H](CC(C)C)NC(=O)[C@H](CC(C)C)NC(=O)[C@@H](CCCNC(=N)N)NC(=O)[C@H](Cc2c[nH]c3ccccc23)NC(=O)[C@H](CC(C)C)NC(=O)[C@H](CC(N)=O)NC1=O)[C@H](C)O`, the compound was called inactive in experiment [6].

`Cc1ccc(NC(=O)c2ccc(CN3CCN(C)CC3)cc2)cc1Nc1nc(-c2cccnc2)cs1`: the Potency in experiment [5] is 345 nM (active). For the same compound, the outcome in experiment [6] was inactive.

For the compound `COc1ccc(CCN(C)CCCOc2ccc(S(=O)(=O)c3[nH]c4ccccc4c3C(C)C)cc2)cc1OC`, the Potency result in experiment [5] is “inactive”. For the same compound, the call in experiment [6] was inactive.

Consider `CN(C)CCN(C)C(=O)c1ccc(NC(=O)Nc2ccc(-c3nc(N4CCOCC4)c4ccn(CC(F)(F)F)c4n3)cc2)cc1`, for which, in experiment [6], the compound was called inactive.

Consider `O=C(O)Cc1cccc(OCCCN(Cc2cccc(C(F)(F)F)c2Cl)CC(c2ccccc2)c2ccccc2)c1`, for which, in [6], the call was inactive.

For `CCCCOCCOc1nc(-c2ccc(C(=O)O)c(F)c2)sc1C`, the compound was classed as inactive in experiment [6].

Take `COc1cc2nccc(Oc3ccc(NC(=O)Nc4cc(C)on4)c(Cl)c3)c2cc1OC`: in experiment [5], the Potency was 772 nM (active). For the same compound, in experiment [6], the result was inactive.
